G9a block – blocks human histone lysine methyltransferase G9a | Q96KQ7 | G9a H3K9 monomethylation, AlphaScreen, 2 h | Potency, µM (highest dose often 102 µM), without a hit: at the top dose activity, negative = inhibition, hits mostly inhibitors | hit rate 8.8% among 350,000 | AID 504332; also: % is scaled to controls: 0 for no effect and ±100 for the full control effect; nearly all actives have a fitted effect of over 75% in size
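Chemiluminescent proximity detection of H3K9 monomethylation, read after 10 min bead incubation in the dark. Reaction: 20 nM G9a, 500 nM biotin-H3K9 peptide, 20 uM SAM cofactor, 2 h, room temperature, following 15 min enzyme-compound preincubation.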
PLK1 PBD block – blocks phosphopeptide binding to human PLK1 polo-box domain; P53350; Plk1 PBD binding of FITC phosphopeptide, fluorescence polarization; Potency, µM, for inactives: max response, negative = inhibition, actives largely listed as inhibitors; hit rate 2.8% among 360,000; AID 720504; also: series mostly up to about 57 µM; % is scaled to controls: 0 for no effect and ±100 for the full control effect; nearly all actives have a fitted effect of over 65% in size
Sfp inh – blocks B. subtilis Sfp PPTase activity; Q9F4F7; Biochemical Sfp PPTase activity, qHTS; Potency, µM, inactives show largest response in the series, negative = inhibition, hits mostly inhibitors; hit rate 3.5% among 310,000;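 also: the enzyme is Sfp with the accession as filed and its product quenches rhodamine fluorescence; 0% = enzyme reaction without inhibitor and -100% = no enzyme wells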
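Reaction rates are the 30-min fluorescence difference (ex 525, em 598 nm) in wells containing 15 nM Sfp, 5 uM rhodamine-CoA and 12.5 uM BHQ-2-YbbR at pH 7.6 with 10 mM MgCl2.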
BAZ2B block – blocks human BAZ2B; AlphaScreen BAZ2B-H3K14Ac peptide displacement; Potency, µM (doses to about 114 µM), without a hit: at the top dose activity change, negative = inhibition, actives largely listed as inhibitors; hit rate 4.4% among 360,000; Q9UIF8; also: % is scaled to controls: 0 for no effect and ±100 for the full control effect; nearly all actives have a fitted effect of over 60% in size
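Multi-concentration screen (max 110 uM) measuring displacement of acetylated histone H3 peptide from BAZ2B by AlphaScreen, using 50 nM protein, 50 nM peptide and 10 ug/mL streptavidin donor plus Ni-chelate acceptor beads.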
JMJD2A Tudor – blocks the human JMJD2A Tudor domain | O75164 | AlphaScreen JMJD2A-Tudor / H3K4me3 peptide binding | Potency, µM (highest dose often 114 µM), for the others: at the top dose activity change, negative = inhibition, usual class: inhibitors | hit rate 4.4% among 390,000; also: % is scaled to controls: 0 for no effect and ±100 for the full control effect; nearly all actives have a fitted effect of over 50% in size
HP1b chromo inh – blocks HP1-beta chromodomain binding to methylated histone tails | P83916 | AlphaScreen HP1-beta / biotin-H3K9me3 peptide binding | Potency, µM (highest dose often 114 µM), for the others: at the top dose activity change, negative = inhibition, usual class: inhibitors | hit rate 0.56% among 390,000; also: nearly all actives have a fitted effect of over 70% in size
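HP1-beta protein (50 nM final) preincubated 30 min at room temperature with biotinylated H3(1-18)K9me3 peptide (50 nM) in PBS pH 7.4, 0.01% Tween-20, then compound added for 30 min. AlphaScreen streptavidin donor/nickel chelate acceptor beads (10 ug/mL final), 30 min dark, luminescence read.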
* = called active by the depositor; ? = inconclusive; . = no result shown; [ ] = remark or other dose. Compounds with a hit are over-represented: about 12% of the library has one in this group of screens. Calls follow the shape of the dose curve; as a rule, active = well fitted curve in the direction sought with a large enough effect; inconclusive = small, poorly fitted or top-dose-only effect, or another doubt; inactive = no such curve, though single readings can be large; an effect the other way counts as inactive or inconclusive. Potency is read from the fitted curve at half-maximal effect.

SMILES	G9a block	PLK1 PBD block	Sfp inh	BAZ2B block	JMJD2A Tudor	HP1b chromo inh
CCOC(=O)c1c(NC(=O)c2ccc(S(=O)(=O)N3CCOCC3)cc2)sc2c1CCN(C)C2	50µM*	6%	-21%	?	-20%	16%
C/C(=N\NC(=S)Nc1ccc(C(C)C)cc1)c1ccc2c(c1)OCO2	?	-6%	0%	?	-29%	-20%
Cc1cc(C)c2c(c1)c(C)cc1nnc(SCc3ccccc3C#N)n12	-34%[59 µM]	.	.	?	-16%	32%
CCCC(=O)Nc1ccc(N2CCN(C(=O)CCC)CC2)cc1	50µM*	-1%	8%	-5%	-20%	11%
COc1cccc(C(=O)NCCS(=O)(=O)NC2CCCC2)c1	32µM*	-16%	.	14%	-7%	19%
N#C/C(=C(/O)c1ccc(-c2cccc([N+](=O)[O-])c2)o1)c1nc2ccccc2s1	45µM*	21µM*	35µM*	45µM*	?	-6%
Cc1c(CCO)c(=O)n(-c2ccccc2)n1S(=O)(=O)c1ccc([N+](=O)[O-])cc1	?	?	-13%	-30%	-5%[57.1 µM]	17%
CN(Cc1ccon1)C(=O)CC1C(=O)NCCN1CC(C)(C)C (centres undefined)	45µM*	-12%	12%	-6%	-10%[11.4 µM]	44%
CN(CC(=O)Nc1cccc(F)c1)C(=O)c1cc(S(=O)(=O)N2CCN(c3ccccc3)CC2)ccc1Cl	-15%[12.7 µM]	-14%	.	0%	-16%	8%
COC(=O)c1sc2nc3c(cc2c1N)C(=O)CC(C)(C)C3	?	-4%	18%	-3%	-24%	38%
CC1(C)CC(=O)C(C(c2ccncc2)C2C(=O)CC(C)(C)CC2=O)C(=O)C1	50µM*	-9%	4%	-31%	-8%	82%
CCn1c(C(C)NC(=O)c2ccc(Cl)cc2)n[nH]c1=S (centres undefined)	?	-9%	?	-18%	10µM*	-9%
CCOc1ccc(N2CC(C(=O)Nc3ccc(S(=O)(=O)N4CCCC4)cc3)CC2=O)cc1 (centres undefined)	35µM*	-3%	-29%	-2%	-5%	18%
Cc1c(Cl)cccc1NC(=O)COC(=O)Cn1cnc2c1c(=O)n(C)c(=O)n2C	-13%[2.33 µM]	-2%	.	25%	-1%	38%
NS(=O)(=O)c1ccc(CNC(=O)/C=C/c2ccccc2)cc1	?	27µM*	6%	-2%[57.1 µM]	-8%[11.4 µM]	1%
CCOC(=O)C1CCCN(C(=S)NC(=O)c2cc(Br)ccc2Cl)C1 (centres undefined)	7%	1%	.	11%	-7%	25%
COc1ccc(N(CC(=O)N2CCCCCC2)S(=O)(=O)c2ccccc2[N+](=O)[O-])c(OC)c1	-72%	-5%	11%	-26%	-27%	-14%
CC(C)(CNC(=S)NCCc1ccccc1)CNC(=S)NCCc1ccccc1	10µM*	-28%	-17%	?	?	-19%
Cc1ncoc1C(=O)N1CCc2c([nH]c3ccccc23)C1c1ccccc1F (centres undefined)	40µM*	-6%	2%	50µM*	?	-13%
CCOC(=O)N1CCC(Nc2c(-c3ccccc3)c(=O)c2=O)CC1	56µM*	-6%	18%	-14%	-18%	14%
CC(=O)N1CCN(S(=O)(=O)c2ccc(S(=O)(=O)NC3CCCCC3)cc2)CC1	50µM*	-10%	8%	-2%	-14%	22%
COc1ccc(Nc2nnc(SCC(=O)Nc3ccc4[nH]c(=O)[nH]c4c3)s2)cc1	16µM*	-28%	-15%	-5%	-26%	18%
COc1ccc(Nc2nc(N3CCOCC3)nc(N3CCOCC3)n2)c(OC)c1	8%[0.501 µM]	0%	19%	-31%	-35%	17%
CCOc1cc(/C=C(\C#N)C(N)=O)ccc1OCc1c(C)no[n+]1[O-]	5%	2%	-2%	2%	-9%	29%
Cc1cccc(Nc2nc(-c3ccc(O)c(O)c3)cs2)n1	40µM*	-2%	-12%	50µM*	?	?
SMILES	G9a block	PLK1 PBD block	Sfp inh	BAZ2B block	JMJD2A Tudor	HP1b chromo inh
COc1ccccc1CNC(=O)CCCCn1c(=O)c2ccccc2n(Cc2ccccc2C)c1=O	-21%[59 µM]	.	.	?	3%	17%
COc1ccc(C2Nc3ccccc3C(=O)N2Cc2ccccc2)cc1COc1ccc(Cl)cc1Cl (centres undefined)	3%[12.7 µM]	.	.	4%	.	.
Cc1ccccc1OCC(O)CN1CCN(CCN2C(=O)c3cccc4cccc(c34)C2=O)CC1 (centres undefined)	79µM*	-9%	12%	?	?	-24%
COc1ccc(/C=c2\s/c(=C\C(=O)C(C)(C)C)[nH]c2=O)cc1O	.	-4%	-10%	?	-27%	20%
O=S(=O)(Nc1cccc(Cl)c1)c1ccc2oc(=S)[nH]c2c1	25µM*	34µM*	11%	.	20µM*	-15%
CCCN1CCc2c(sc(NC(=S)NC(=O)c3ccccc3)c2C#N)C1	10µM*	7.5µM*	50µM*	?	?	?
Cn1cnnc1Sc1nc2ccccc2nc1NS(=O)(=O)c1ccccc1	50µM*	-12%	1%	?	-14%	37%
CC(/C=C1\SC(=O)N(CCCC(=O)O)C1=O)=C\c1ccccc1	-13%[59 µM]	-4%	3%	-28%	-14%	21%
CCCN1CCN(c2ncnc3sc(C(=O)Nc4ccc(C(C)C)cc4)c(C)c23)CC1	?	.	.	-39%	?	1%
CCN1CCN(C(CNS(=O)(=O)c2ccc(Br)cc2)c2cccnc2)CC1 (centres undefined)	20%	0%	9%	-1%	-10%	34%
CCc1cccc2c3c([nH]c12)[C@@](CC)(CC(=O)O)OCC3	-6%[12.7 µM]	.	19%	.	.	.
O=C1CCn2c1c(O)c1ccccc1c2=O	.	-17%	.	.	35µM*	-14%
COc1cccc(-c2nc(NCC3CCCO3)c3ccccc3n2)c1O (centres undefined)	?	2%	12%	?	?	-24%
Cc1ccc(C(=O)Nc2ncc3c(Cl)cccc3n2)cc1	99%[59 µM]	21µM*	12%	-35%[57.1 µM]	?	-12%
Cc1ccc(-c2csc(NC(=O)c3cccc(C)c3)c2C(=O)O)cc1	.	?	.	.	0%	17%
CCc1ccc(OCC(=O)N/N=C(\C)c2ccc3c(c2)OCCO3)cc1	20%	-1%	56µM*	-8%	-10%	14%

Screens from PubChem BioAssay.
